Assay results reported in PubChem BioAssay (EPA / NIEHS).
Where a structure was tested more than once in an assay, its records may differ in their call. Calls of active or inactive are those of the source. The calls were made as follows: active = hit-call score of the fitted dose curve at least 0.9, where 1 is the maximum; inactive = score below 0.9.

Tests used:
[1] = BSK_KF3CT_SRB: Viability Assessment in the BioMAP Diversity Plus: KF3CT Assay (AID 2283069); settings: primary human keratinocytes with fibroblasts
How it was run: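 Overt cytotoxicity is assessed as total protein by sulforhodamine B staining in parallel human skin co-cultures at 24 h after dosing. DMSO serves as negative control and baseline.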

[2] = read-out: Interleukin-1 alpha (IL1a), IL1A (gene 3552); experiment: BSK_KF3CT_IL1a: BioMAP Diversity Plus: KF3CT Assay for Interleukin-1 alpha (IL1a) Biomarker Activity (AID 2283070); settings: primary human keratinocytes with fibroblasts; actives raise or lower the signal
How it was run: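 Readout is IL-1a level by ELISA, compared bidirectionally with DMSO as baseline. Cells: human keratinocytes co-cultured with foreskin fibroblasts, harvested 24 h post-dose.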

[3] = read-out: TIMP metallopeptidase inhibitor 2 (TIMP2), TIMP2 (gene 7077); experiment: BSK_KF3CT_TIMP2: BioMAP Diversity Plus: KF3CT Assay for TIMP metallopeptidase inhibitor 2 (TIMP2) Biomarker Activity (AID 2283071); settings: primary human keratinocytes with fibroblasts; actives raise or lower the signal
How it was run: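 Measurements come from ELISA detection of TIMP-2 at 24 hours in a dosed human keratinocyte and foreskin fibroblast co-culture. DMSO serves as negative control and baseline.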

[4] = read-out: Transforming growth factor beta 1 (TGFb1), TGFB1 (gene 7040); experiment: BSK_KF3CT_TGFb1: BioMAP Diversity Plus: KF3CT Assay for Transforming growth factor beta 1 (TGFb1) Biomarker Activity (AID 2283072); settings: primary human keratinocytes with fibroblasts; actives raise or lower the signal
How it was run: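 TGF-b1 ELISA on a 24 h dosed co-culture of human keratinocytes and foreskin fibroblasts; cytotoxicity tracked in parallel cultures by SRB staining.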

[5] = read-out: C-C motif chemokine 2 (Homo sapiens) (UniProt P13500); experiment: BSK_KF3CT_MCP1: BioMAP Diversity Plus: KF3CT Assay for Monocyte Chemoattractant Protein 1 (MCP1/CCL2) Biomarker Activity (AID 2283073); settings: primary human keratinocytes with fibroblasts; actives raise or lower the signal
How it was run: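 ELISA read-out of MCP-1, 24 h post-dose, in primary human skin keratinocytes co-cultured with fibroblasts. Parallel SRB staining monitors cytotoxicity; changes fitted both directions relative to DMSO.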

[6] = read-out: urokinase plasminogen activator (uPA), PLAU (gene 5328); experiment: BSK_KF3CT_uPA: BioMAP Diversity Plus: KF3CT Assay for urokinase plasminogen activator (uPA) Biomarker Activity (AID 2283075); settings: primary human keratinocytes with fibroblasts; actives raise or lower the signal
How it was run: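 Values derive from bidirectional fitting against DMSO controls. Keratinocyte/foreskin fibroblast co-cultures received chemical; 24 h later uPA was detected by ELISA, with SRB total-protein staining in parallel wells for overt cytotoxicity.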

CD40, CD40 (gene 958) [7] = experiment: BSK_LPS_CD40: BioMAP Diversity Plus: LPS Assay for CD40 Biomarker Activity (AID 2283076); settings: primary human HUVEC with PBMC; actives raise or lower the signal
How it was run: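 In the LPS system of human endothelial cells with peripheral blood mononuclear cells, CD40 levels were read by ELISA 24 h post-treatment. Signal changes in either direction were fitted against the DMSO baseline, with parallel SRB protein staining.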

[8] = read-out: E-selectin (Homo sapiens) (UniProt P16581); experiment: BSK_LPS_Eselectin: BioMAP Diversity Plus: LPS Assay for Eselectin Biomarker Activity (AID 2283077); settings: primary human HUVEC with PBMC; actives raise or lower the signal
How it was run: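 E-selectin ELISA on LPS-stimulated endothelial cell/PBMC co-cultures, read 24 h post-treatment; gains and losses fitted against DMSO. Parallel SRB staining (0.1% SRB after 10% TCA fixation, 560 nm) flags overt cytotoxicity.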

[9] = read-out: Interleukin-8 (IL8), CXCL8 (gene 3576); experiment: BSK_LPS_IL8: BioMAP Diversity Plus: LPS Assay for Interleukin-8 (IL8) Biomarker Activity (AID 2283078); settings: primary human HUVEC with PBMC; actives raise or lower the signal
How it was run: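 ELISA read-out of IL-8 after 24 h chemical treatment of LPS-activated endothelial/PBMC human primary co-cultures. Changes either up or down relative to DMSO; overt cytotoxicity checked by sulforhodamine B staining in parallel wells.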

[10] = BSK_LPS_SRB: Viability Assessment in the BioMAP Diversity Plus: LPS Assay (AID 2283079); settings: primary human HUVEC with PBMC;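 also: total protein by sulforhodamine B absorbance as a cytotoxicity measure; measured one day after compound addition; fitted in both directions against DMSO so loss or gain of signal counts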
How it was run: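 SRB viability endpoint: cells fixed with 10% TCA, stained with 0.1% SRB, read at 560 nm, 24 h post-dose. HUVEC/PBMC co-culture; signal change in either direction scored relative to DMSO.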

[11] = read-out: Interleukin-1 alpha (IL1a), IL1A (gene 3552); experiment: BSK_LPS_IL1a: BioMAP Diversity Plus: LPS Assay for Interleukin-1 alpha (IL1a) Biomarker Activity (AID 2283080); settings: primary human HUVEC with PBMC; actives raise or lower the signal
How it was run: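 Readout is IL-1a level by ELISA, 24 h post-dose, fitted as gain or loss relative to DMSO. System: LPS-activated human primary co-culture of vascular endothelium and peripheral blood mononuclear cells, with parallel SRB total-protein cytotoxicity.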

[12] = read-out: Monocyte Chemoattractant Protein-1 (MCP1), CCL2 (gene 6347); experiment: BSK_LPS_MCP1: BioMAP Diversity Plus: LPS Assay for Monocyte Chemoattractant Protein-1 (MCP1) Biomarker Activity (AID 2283081); settings: primary human HUVEC with PBMC; actives raise or lower the signal;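 as to AC50: secreted MCP-1 protein quantified by ELISA in culture supernatant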
How it was run: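 Secreted MCP-1 read by ELISA at 24 h post-dosing in an LPS-activated co-culture of endothelial cells with peripheral blood mononuclear cells. Fits run in both directions, DMSO as baseline; parallel SRB staining tracks overt cytotoxicity.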

[13] = BSK_LPS_PGE2: BioMAP Diversity Plus: LPS Assay for Prostaglandin E2 (PGE2) Biomarker Activity (AID 2283082); settings: primary human HUVEC with PBMC; actives raise or lower the signal;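 as to AC50: secreted prostaglandin E2 measured by ELISA in LPS-stimulated co-culture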
How it was run: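 Primary human endothelial cells and blood mononuclear cells, co-cultured with LPS, receive test chemical; PGE2 ELISA follows at 24 h, with SRB-stained parallel cultures flagging cytotoxicity.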

[14] = read-out: Macrophage colony-stimulating factor (MCSF), CSF1 (gene 1435); experiment: BSK_LPS_MCSF: BioMAP Diversity Plus: LPS Assay for Macrophage colony-stimulating factor (MCSF) Biomarker Activity (AID 2283083); settings: primary human HUVEC with PBMC; actives raise or lower the signal
How it was run: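 Bidirectional fitting against DMSO was applied to M-CSF levels read by ELISA at 24 h post-dose. The system pairs human umbilical vein endothelium with peripheral blood mononuclear cells; parallel SRB staining tracked cytotoxicity.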

[15] = read-out: Tissue Factor, F3 (gene 2152); experiment: BSK_LPS_TissueFactor: BioMAP Diversity Plus: LPS Assay for Tissue Factor Biomarker Activity (AID 2283084); settings: primary human HUVEC with PBMC; actives raise or lower the signal
How it was run: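 Compound was added to an endothelial cell/PBMC co-culture, and after 24 h tissue factor (CD142) was read by ELISA. Gain or loss of signal was fitted against a DMSO baseline, and parallel SRB staining (560 nm) tracked overt cytotoxicity.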

[16] = read-out: Tumor necrosis factor (Homo sapiens) (UniProt P01375); experiment: BSK_LPS_TNFa: BioMAP Diversity Plus: LPS Assay for Tumour Necrosis Factor alpha (TNFa) Biomarker Activity (AID 2283085); settings: primary human HUVEC with PBMC; actives raise or lower the signal;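 as to AC50: TNFa protein level quantified by ELISA in the co-culture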
How it was run: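 ELISA-based TNFa endpoint in a human endothelial–PBMC co-culture sampled 24 h post-exposure. Curves were fitted in both directions using DMSO as baseline of activity.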

[17] = read-out: Vascular cell adhesion molecule 1 (VCAM1), VCAM1 (gene 7412); experiment: BSK_LPS_VCAM1: BioMAP Diversity Plus: LPS Assay for Vascular cell adhesion molecule 1 (VCAM1) Biomarker Activity (AID 2283086); settings: primary human HUVEC with PBMC; actives raise or lower the signal
How it was run: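 Measured by ELISA: VCAM-1 in LPS-activated HUVEC/PBMC co-cultures 24 h after treatment. Values reflect bidirectional fitting with DMSO as baseline.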

CD38, CD38 (gene 952) = experiment: BSK_SAg_CD38: BioMAP Diversity Plus: SAg Assay for CD38 Biomarker Activity (AID 2283087); settings: primary human HUVEC with PBMC; actives raise or lower the signal
How it was run: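 Measures CD38 on a human endothelial/PBMC co-culture driven by SEB and TSST-1, 24 h after compound exposure, using ELISA with fluorescence detection; DMSO defines baseline for bidirectional curve fitting.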

CD40, CD40 (gene 958) [18] = experiment: BSK_SAg_CD40: BioMAP Diversity Plus: SAg Assay for CD40 Biomarker Activity (AID 2283088); settings: primary human HUVEC with PBMC; actives raise or lower the signal
How it was run: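 CD40 is measured by fluorescence ELISA in an endothelial/PBMC primary human co-culture at 24 h post-dose. Fitting is bidirectional, DMSO baseline. Parallel SRB staining (560 nm) flags cytotoxicity.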

[19] = read-out: Matrix Metallopeptidase 9 (MMP9), MMP9 (gene 4318); experiment: BSK_KF3CT_MMP9: BioMAP Diversity Plus: KF3CT Assay for Matrix Metallopeptidase 9 (MMP9) Biomarker Activity (AID 2283074); settings: primary human keratinocytes with fibroblasts; actives raise or lower the signal;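 as to AC50: MMP9 protein level quantified by ELISA in the co-culture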
How it was run: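 Values come from bidirectional fitting relative to DMSO of MMP-9 levels, which were measured by ELISA. Measurements were taken 24 h after chemical dosing of a keratinocyte and foreskin fibroblast co-culture.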

Measured: AC50

Tumor necrosis factor (Homo sapiens), sequence (P01375 whole entry, looked up): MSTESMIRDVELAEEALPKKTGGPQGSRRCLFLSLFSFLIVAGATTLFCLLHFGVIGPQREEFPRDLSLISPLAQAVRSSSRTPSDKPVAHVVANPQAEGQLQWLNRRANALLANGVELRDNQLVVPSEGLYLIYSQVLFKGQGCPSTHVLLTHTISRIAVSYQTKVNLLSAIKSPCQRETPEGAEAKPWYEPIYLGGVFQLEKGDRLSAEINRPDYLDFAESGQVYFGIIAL
E-selectin (Homo sapiens), sequence (P16581 whole entry, looked up): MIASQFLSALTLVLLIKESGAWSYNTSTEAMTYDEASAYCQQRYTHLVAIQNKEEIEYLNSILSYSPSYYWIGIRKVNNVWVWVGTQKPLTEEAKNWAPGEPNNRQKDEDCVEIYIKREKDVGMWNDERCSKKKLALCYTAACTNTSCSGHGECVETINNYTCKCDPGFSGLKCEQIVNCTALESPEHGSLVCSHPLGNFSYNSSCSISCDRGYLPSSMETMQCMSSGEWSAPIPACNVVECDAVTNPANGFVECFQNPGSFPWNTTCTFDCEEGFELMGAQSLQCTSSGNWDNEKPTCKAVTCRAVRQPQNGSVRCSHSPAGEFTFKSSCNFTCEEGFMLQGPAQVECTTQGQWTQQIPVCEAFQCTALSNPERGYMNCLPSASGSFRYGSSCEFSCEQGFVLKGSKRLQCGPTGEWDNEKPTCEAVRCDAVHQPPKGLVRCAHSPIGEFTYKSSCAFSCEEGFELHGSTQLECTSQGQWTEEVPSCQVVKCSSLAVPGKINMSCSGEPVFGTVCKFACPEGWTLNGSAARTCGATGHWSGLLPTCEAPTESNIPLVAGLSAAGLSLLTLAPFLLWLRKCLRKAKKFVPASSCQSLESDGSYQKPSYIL

Nc1cc2c3c(c1)C(c1ccccc1)=N[C@@H](NC(=O)c1cccnc1)C(=O)N3CC2
active: [16] 1.46 µM | CD40, CD40 (gene 958) [18] 3.97 µM
not listed: [19]
inactive: all other assays above

Nc1ccc(Cl)cc1
inactive: all assays above

CCC1(c2ccccc2)C(=O)N=C(O)NC1=O (stereo not given)
inactive: all assays above

CCCCN(CCCC)SN(C)C(=O)Oc1cccc2c1OC(C)(C)C2
active: [19] 13.8 µM | CD40, CD40 (gene 958) [7] 20 µM | [8] 30.8 µM | [9] 30.9 µM | [10] 28.4 µM | [11] 29.8 µM | [12] 30.9 µM | [14] 30.9 µM | [16] 35 µM | [17] 25.7 µM | CD38, CD38 (gene 952) 31.4 µM | CD40, CD40 (gene 958) [18] 26.2 µM
inactive: [1] | [2] | [3] | [4] | [5] | [6] | [13] | [15]

CCOS(=O)(=O)OCC
not listed: [6]
inactive: all other assays above

O=C(O)C(F)(F)OC(F)(F)C(F)(F)OC(F)(F)F
active: [2] 47.7 µM
inactive: [1] | [2] | [3] | [5] | [6] | CD40, CD40 (gene 958) [7] | [8] | [9] | [10] | [11] | [12] | [13] | [14] | [15] | [16] | [17] | CD38, CD38 (gene 952) | CD40, CD40 (gene 958) [18]

C=CC(=O)OCC(CC)(COC(=O)C=C)COC(=O)C=C
inactive: [9] | [13] | [16]
active: [1] 3.15 µM | [2] 2.16 µM | [3] 5.38 µM | [4] 2.37 µM | [5] 2.35 µM | [19] 2.34 µM | CD40, CD40 (gene 958) [7] 1.35 µM | [8] 2.93 µM | [10] 2.43 µM | [11] 1.46 µM | [12] 3.29 µM | [14] 1.91 µM | [15] 2.29 µM | [17] 2.79 µM | CD38, CD38 (gene 952) 1.78 µM | CD40, CD40 (gene 958) [18] 2.12 µM

CCOc1ccc(C(C)(C)COCc2cccc(Oc3ccccc3)c2)cc1
active: [16] 1.15 µM
not listed: [6] | [11]
inactive: all other assays above

CCOP(=S)(OCC)SCn1nnc2ccccc2c1=O
active: [14] 20 µM
not listed: [19]
inactive: all other assays above

CCCCC(CC)COC(=O)c1c(Br)c(Br)c(Br)c(Br)c1C(=O)OCC(CC)CCCC (stereo not given)
not listed: [19]
inactive: all other assays above

O=C(O)C1C(C(=O)O)C2(Cl)C(Cl)=C(Cl)C1(Cl)C2(Cl)Cl (stereo not given)
inactive: all assays above

CCCCc1ccccc1
not listed: [6]
inactive: all other assays above

N#Cc1c(-c2ccc(Cl)cc2)[nH]c(C(F)(F)F)c1Br
inactive: [1] | [2] | [3] | [6] | [8] | [12] | [14] | [15]
active: [4] 0.186 µM | [5] 0.0621 µM | CD40, CD40 (gene 958) [7] 4.05 µM | [9] 4.18 µM | [10] 3.97 µM | [11] 1.36 µM | [13] 0.949 µM | [16] 0.016 µM | [17] 3.97 µM | CD38, CD38 (gene 952) 0.343 µM | CD40, CD40 (gene 958) [18] 0.34 µM

Cc1ccc(O)cc1C
active: [13] 4.57 µM
inactive: all other assays above
